# Most compounds without a hit are left out; they make up all but 2.3% or so of the library.
# TRPV1 ag: agonists of human vanilloid receptor 1 (TRPV1); Q8NER1; TRPV1-expressing cells, Fluo-8 calcium influx, agonist mode; activation, % at 8.33 µM; hit rate 0.19% among 320,000; in the data active = activation above about 80%; inconclusive = between about 30% and that limit; also: 0% is about no effect
# Target sequence (Q8NER1 whole entry, looked up): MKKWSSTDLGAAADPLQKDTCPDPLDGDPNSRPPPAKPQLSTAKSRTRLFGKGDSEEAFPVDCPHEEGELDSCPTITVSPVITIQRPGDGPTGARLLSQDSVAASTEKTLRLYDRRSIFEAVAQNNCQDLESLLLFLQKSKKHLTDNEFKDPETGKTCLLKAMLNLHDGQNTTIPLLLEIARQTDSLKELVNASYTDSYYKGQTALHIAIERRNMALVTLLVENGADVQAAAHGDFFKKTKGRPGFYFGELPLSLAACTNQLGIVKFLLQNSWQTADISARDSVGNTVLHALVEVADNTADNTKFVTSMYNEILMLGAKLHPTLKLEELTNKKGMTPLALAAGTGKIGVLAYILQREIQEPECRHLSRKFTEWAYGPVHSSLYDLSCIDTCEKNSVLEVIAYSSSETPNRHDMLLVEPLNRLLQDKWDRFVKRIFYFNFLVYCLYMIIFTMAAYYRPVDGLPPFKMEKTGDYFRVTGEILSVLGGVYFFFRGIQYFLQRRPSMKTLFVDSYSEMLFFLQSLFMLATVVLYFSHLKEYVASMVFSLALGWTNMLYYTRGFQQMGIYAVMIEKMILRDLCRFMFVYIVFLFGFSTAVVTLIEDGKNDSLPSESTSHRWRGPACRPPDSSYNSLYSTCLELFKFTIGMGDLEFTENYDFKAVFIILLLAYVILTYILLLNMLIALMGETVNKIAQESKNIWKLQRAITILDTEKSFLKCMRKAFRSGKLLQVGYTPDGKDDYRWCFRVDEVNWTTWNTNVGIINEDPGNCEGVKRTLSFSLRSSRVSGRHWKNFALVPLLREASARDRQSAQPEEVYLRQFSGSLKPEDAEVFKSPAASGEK
#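 TRPV1-expressing cells were cultured overnight at 35.5C and loaded with Fluo-8 calcium dye for 40 to 90 min at room temperature. After a 10 s baseline, compound was added and calcium influx was read kinetically for 3 min (ex 480/em 520 nm).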
# FUS yeast rescue: rescues growth of FUS-expressing yeast; AID 1347120; S. cerevisiae FUS-expressing, growth rescue, OD600, 24 h; hit rate 0.24% among 390,000; Potency, µM (highest dose often 76.6 µM), actives largely listed as activators;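 also: potency is read from the fitted curve at half-maximal effect; plate controls were DMSO vehicle for no effect and reference control for full effect; nearly all actives have a fitted effect of over 55% in size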
#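 S. cerevisiae expressing FUS from galactose induction served as the toxicity model. Growth after 24hr at 30C, read as absorbance at 600 nm, indicates suppression of toxicity; compounds dosed at several concentrations.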
# TRPV1 potentiator: potentiators of human vanilloid receptor 1 (TRPV1); Q8NER1; TRPV1-expressing cells, Fluo-8 calcium influx, capsaicin EC20 potentiation; potentiation, % at 8.33 µM; hit rate 0.02% among 320,000; AID 540277; in the data active = potentiation above about 80%; inconclusive = between about 30% and that limit; also: 0% is about no effect
#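 Cells expressing TRPV1 were dye-loaded with Fluo-8 and read kinetically: 10 s baseline, 3 min after compound (agonist portion), then 2 min after EC20 capsaicin (allosteric enhancer portion). Calcium-bound dye fluorescence at 480/520 nm.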
# ELG1 repair inh: blocks ELG1-dependent DNA repair in HEK293T cells | hit rate 2.3% among 330,000 | HEK293T ELG1-luciferase reporter, luminescence, 16 h; DNA damage induced by 5-fluorouridine | Potency, µM (highest dose often 46.1 µM), for the others: top-dose activity change, negative = inhibition, actives largely listed as inhibitors; also: potency is read from the fitted curve at half-maximal effect; % is scaled to controls: 0 for no effect and ±100 for the full control effect; nearly all actives have a fitted effect of over 55% in size
#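 Step one: seed 2,000 cells per well. Step two: pin-transfer compound or DMSO alongside 5-fluorouridine. Step three: incubate 16 hr, 37 °C, 5% CO2. Step four: add ONE-Glo, wait 30 min, read luminescence.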
# Giardia killer: kills Giardia lamblia; hit rate 0.15% among 340,000; activity change, % at 7.66 µM, hits read low; Giardia lamblia trophozoite viability; in the data active = activity change below about -80%; inconclusive = between about -30% and that limit;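 also: parasites exposed to compound for two days anaerobically before the ATP read; % is scaled to controls: 0 for no effect and ±100 for the full control effect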
#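 Anaerobic 48 hrs incubation at 37 deg C of 100 trophozoites/well with test compounds; ATPLite 1-Step luminescence, 15-30 min RT, reports cellular ATP as viability.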
# * hit, by the source's call; i = inactive; ? = inconclusive; . = not tested or not shown. Unless noted, calls follow the shape of the dose curve; as a rule, active = well fitted curve in the direction sought with a large enough effect; inconclusive = small, poorly fitted or top-dose-only effect, or another doubt; inactive = no such curve, though single readings can be large; an effect the other way counts as inactive or inconclusive.
SMILES,TRPV1 ag,FUS yeast rescue,TRPV1 potentiator,ELG1 repair inh,Giardia killer
O=C(CCCOc1ccc(Cl)cc1Cl)Nc1ccncc1,80*,i,-1,-13%,-1
CN(c1ncnc(N)c1[N+](=O)[O-])C1CCS(=O)(=O)C1 (stereo not drawn),0,i,-8,?,-3
O=C(CSc1nc2ccccc2nc1Cc1ccc(Cl)cc1)N1CCN(c2ccccc2)CC1,.,i,.,.,.
CCc1nn(C(CC)C(=O)NCc2ccc(F)cc2)c(=O)c2cc3occc3n12 (stereo not drawn),.,i,.,.,.
Fc1ccc(NCc2nnc(SCc3nnc(-c4ccccc4)o3)n2Cc2ccccc2)cc1,4,i,-3,16µM*,8
Cc1ccc(C(=O)NC(=S)Nc2cccc(NC(=O)c3ccccc3Cl)c2)cc1[N+](=O)[O-],-2,i,7,18µM*,17
CCOC(=O)c1sc(NNC(=O)c2ccc(C)cc2)nc1C,3,i,1,-29%,4
Cc1csc(NC(=O)c2ccc(Cn3nc(C)c(Br)c3C)o2)n1,2,i,17,9.2µM*,5
O=C(CN1CCN(C2CCCCC2)C(=O)C1=O)Nc1ccc(Cl)cc1,.,i,.,.,.
CC(=O)c1cccc(Nc2cc(C)nc3nc(-c4ccccc4C)nn23)c1,.,i,.,.,.
CCc1ccc(-c2nc(CSCC(=O)N3CCN(c4ncccn4)CC3)c(C)o2)cc1,.,i,.,15µM*,-14
Cc1ccccc1CN1C(=O)c2ccccc2S(=O)(=O)c2ccc(C(=O)OCC3CCCO3)cc21 (stereo not drawn),.,i,.,.,.
CCN(CC)C(=O)CSc1nc(-c2cccs2)cc(-c2cccs2)c1C#N,1,i,-9,16µM*,-7
Nn1c(SCC(=O)Nc2ccc(OCc3ccccc3)cc2)nnc1-c1cc(-c2ccccc2)n[nH]1,.,i,.,.,.
O=C(CNc1ccccc1)N/N=C/c1ccc([N+](=O)[O-])cc1,6,i,-2,-3%,3
Cc1cc(C)nc(NC(=NCCc2c[nH]c3ccccc23)NC(=O)Nc2cccc([N+](=O)[O-])c2)n1,-1,.,16,5.2µM*,-10
Cc1cc(Cl)c(S(=O)(=O)N2CCCC2)cc1OCC(=O)NC1CCCCC1,27,i,-4,13µM*,-5
COc1cc2nc(CSc3nc(-c4ccc(F)cc4)cs3)[nH]c(=O)c2cc1OC,6,i,9,23µM*,11
COc1ccc(N(CC(=O)NCc2cccs2)S(=O)(=O)c2ccc(C(C)=O)cc2)cc1,.,i,.,.,.
Oc1c(N=NC(=S)Nc2ccccc2F)c2ccccc2n1Cc1ccc(F)cc1,-2,i,7,5.2µM*,?
COc1cc(OC)cc(-c2cc3nc(C)cc(N4CCN(C(=O)c5ccco5)CC4)n3n2)c1,29,.,-12,?,.
CCOc1ccc(Oc2ccc(NS(=O)(=O)c3cc(C(=O)O)ccc3Cl)cc2)cc1,-1,?,14,0%,8
O=C(O)c1ccc(Nc2nc(-c3ccccc3)nc3ccccc23)cc1,1,i,10,-11%,2
O=S(=O)(CC1NCCc2ccccc21)NCCc1ccccc1 (stereo not drawn),.,i,.,.,.
COc1ccc(CCNc2nc(N3CCOCC3)nc(N3CCOCC3)n2)cc1OC,26,i,-33,?,-5
COc1ccc(/C=C/C(=O)Nc2ccc(-c3nnc4n3CCCCC4)cc2)c(OC)c1,3,i,-11,23µM*,-10
CC(C)Cn1cc(C(=O)N2CCN(c3cccc(Cl)c3)CC2)c2c3ccccc3n(C)c2c1=O,.,35µM*,.,.,.
CCC(C)(C)n1nnnc1C(c1cc2cc(C)cc(C)c2[nH]c1=O)N1CCN(Cc2ccc3c(c2)OCO3)CC1 (stereo not drawn),-1,.,11,-16%,30
